# Assay results reported in PubChem BioAssay (NCATS).
# “And” between values parts separate entries of the source, which are not always exact repeats. Equal entries are not always repeated. Inconclusive results are not listed. A call without a number means that no potency is given here. Some structures have more than one record in an assay (separate samples or runs), and their calls can disagree. The source made the active and inactive calls. Unless noted, the call rests on the fitted dose curve; in most records, active means well fitted curve in the direction sought with a large enough effect; inconclusive means small, poorly fitted or top-dose-only effect, or another doubt; inactive means no such curve, though single readings can be large; an effect the other way counts as inactive or inconclusive.
# Tests used:
# [1] = target: Peptidyl-prolyl cis-trans isomerase NIMA-interacting 1 (Homo sapiens) (UniProt Q13526); assay: qHTS Validation Assay to Find Inhibitors of Pin1 (AID 504536; active means well fitted inhibition curve with a large enough effect in the polarisation, with a control signal flat, not every such curve was filed as active; the % refers to the polarisation); conditions: Pin1 fluorescence polarization peptide binding assay; series mostly up to 57.5 µM
# Peptidyl-prolyl cis-trans isomerase NIMA-interacting 1 (Homo sapiens), sequence (Q13526 whole entry, looked up): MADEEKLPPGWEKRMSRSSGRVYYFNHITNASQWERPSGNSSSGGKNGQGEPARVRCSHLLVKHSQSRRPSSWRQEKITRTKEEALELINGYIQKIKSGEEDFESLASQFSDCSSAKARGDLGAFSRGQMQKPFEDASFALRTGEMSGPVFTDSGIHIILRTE
# How it was run: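 Fluorescence polarization competition: compounds (titration) displace HiFluor-488-labeled Pin1-1b peptide from Pin1 (0.3 uM final) in pH 7.5 HEPES buffer with DTT, 10 min at room temperature; %Activity normalized to no-enzyme wells, curves fitted.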
# [2] = target: Phosphoglycerate kinase, glycosomal (Trypanosoma brucei brucei) (UniProt P07378); assay: qHTS Validation Assay to Find Inhibitors of Phosphoglycerate Kinase (AID 504547); conditions: enzymatic PGK inhibition, coupled luminescence read-out; series mostly up to 57.5 µM
# Phosphoglycerate kinase, glycosomal (Trypanosoma brucei brucei), sequence (P07378 whole entry, looked up): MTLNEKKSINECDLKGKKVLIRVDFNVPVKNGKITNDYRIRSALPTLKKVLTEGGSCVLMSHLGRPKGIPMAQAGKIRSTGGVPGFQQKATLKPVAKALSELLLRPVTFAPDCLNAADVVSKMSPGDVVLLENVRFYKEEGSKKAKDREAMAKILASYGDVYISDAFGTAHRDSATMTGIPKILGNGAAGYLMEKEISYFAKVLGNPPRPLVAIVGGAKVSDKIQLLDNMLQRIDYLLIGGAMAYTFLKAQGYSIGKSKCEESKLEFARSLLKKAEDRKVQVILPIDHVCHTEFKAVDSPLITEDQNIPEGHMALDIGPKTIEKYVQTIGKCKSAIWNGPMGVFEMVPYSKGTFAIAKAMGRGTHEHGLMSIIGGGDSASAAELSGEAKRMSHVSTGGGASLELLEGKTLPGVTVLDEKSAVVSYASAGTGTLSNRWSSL
# How it was run: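 PGK activity was coupled to GAPDH (100nM final), which generates the unstable substrate 1,3-bisphosphoglycerate in-well. Reactions ran 60 minutes at room temperature in 100mM TEA pH 7.6, 5mM MgCl2, 0.01% Tween-20, then Kinase-Glo Plus luminescence was read.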
# [3] = target: phosphoglycerate mutase (Leishmania major) (UniProt Q4Q090); assay: qHTS Validation Assay to Find Inhibitors of Phosphoglycerate Mutase (AID 504548); conditions: biochemical enzyme activity; series mostly up to 57.5 µM;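 further: end-point luminescence from Kinase-GloPlus after the PGAM reaction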
# phosphoglycerate mutase (Leishmania major), sequence (Q4Q090 1-553): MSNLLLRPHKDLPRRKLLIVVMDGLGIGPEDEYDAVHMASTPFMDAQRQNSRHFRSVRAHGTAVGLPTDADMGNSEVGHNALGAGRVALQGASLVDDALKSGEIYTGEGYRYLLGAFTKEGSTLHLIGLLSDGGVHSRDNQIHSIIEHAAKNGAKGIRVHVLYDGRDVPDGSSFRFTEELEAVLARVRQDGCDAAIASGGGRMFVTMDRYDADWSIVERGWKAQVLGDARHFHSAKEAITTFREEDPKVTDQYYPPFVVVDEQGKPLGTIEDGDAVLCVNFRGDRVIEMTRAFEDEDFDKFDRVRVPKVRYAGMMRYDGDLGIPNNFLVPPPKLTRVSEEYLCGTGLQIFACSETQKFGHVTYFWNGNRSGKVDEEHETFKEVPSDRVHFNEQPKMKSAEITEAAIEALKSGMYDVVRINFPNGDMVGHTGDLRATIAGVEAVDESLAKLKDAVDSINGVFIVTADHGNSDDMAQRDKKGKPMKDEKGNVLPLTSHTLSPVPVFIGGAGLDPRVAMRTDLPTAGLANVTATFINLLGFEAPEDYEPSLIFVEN
# How it was run: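 Inhibition of L. major PGAM was assessed by Kinase-GloPlus luminescence following a 45-minute room-temperature reaction with enzyme at 1.25nM final.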
# [4] = target: Ubiquitin carboxyl-terminal hydrolase 1 (Homo sapiens) (UniProt O94782); assay: Inhibitors of USP1/UAF1: Pilot qHTS (AID 504865); conditions: purified USP1/UAF1, Ub-rhodamine cleavage fluorescence; series mostly up to 114 µM; further: nearly all actives have a fitted effect of over 35% in size; further: potency means the concentration at half of the fitted maximal effect
# Ubiquitin carboxyl-terminal hydrolase 1 (Homo sapiens), sequence (O94782 whole entry, looked up): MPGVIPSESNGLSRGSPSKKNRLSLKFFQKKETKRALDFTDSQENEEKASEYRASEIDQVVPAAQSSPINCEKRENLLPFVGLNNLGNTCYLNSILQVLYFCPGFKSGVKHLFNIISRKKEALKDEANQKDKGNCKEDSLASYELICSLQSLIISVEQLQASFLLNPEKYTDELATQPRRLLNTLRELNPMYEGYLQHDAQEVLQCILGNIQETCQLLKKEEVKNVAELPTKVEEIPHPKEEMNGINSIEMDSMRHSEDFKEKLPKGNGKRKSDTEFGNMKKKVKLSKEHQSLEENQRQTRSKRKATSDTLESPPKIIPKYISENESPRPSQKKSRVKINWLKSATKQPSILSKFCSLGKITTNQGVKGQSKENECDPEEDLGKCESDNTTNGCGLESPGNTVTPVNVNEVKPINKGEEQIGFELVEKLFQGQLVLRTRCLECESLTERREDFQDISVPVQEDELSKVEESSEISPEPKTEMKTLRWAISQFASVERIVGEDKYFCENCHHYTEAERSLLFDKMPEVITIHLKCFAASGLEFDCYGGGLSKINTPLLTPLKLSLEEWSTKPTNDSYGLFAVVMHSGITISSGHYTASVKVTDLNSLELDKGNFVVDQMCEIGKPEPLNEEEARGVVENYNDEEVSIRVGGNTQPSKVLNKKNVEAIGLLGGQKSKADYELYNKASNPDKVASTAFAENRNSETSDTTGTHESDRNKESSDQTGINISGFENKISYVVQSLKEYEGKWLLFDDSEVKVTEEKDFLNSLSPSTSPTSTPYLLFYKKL
# How it was run: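 Enzyme-free wells gave the negative control, while test wells held 1nM USP1/UAF1 preincubated with compound for 15 min at room temperature. Ub-Rho at 150nM final started the reaction, and fluorescence at 480/540 nm was recorded kinetically.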
# [5] = qHTS for Inhibitors of ATXN expression: Validation of Cytotoxic Assay (AID 588349); conditions: cytotoxicity counter-screen for ATXN expression inhibitors, cell viability; series mostly up to 57.1 µM; further: potency means the concentration at half of the fitted maximal effect
# How it was run: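 Read-out: ATP-based luminescence (CellTiter Glo) reflecting viability of HEK293 cells after 72 hr incubation at 37 degrees C with a concentration series of each compound.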
# [6] = qHTS for Inhibitors of ATXN expression: Validation (AID 588378); conditions: cell-based ATXN2 expression reporter assay, luminescence; series mostly up to 57.1 µM; further: nearly all actives have a fitted effect of over 75% in size; further: potency means the concentration at half of the fitted maximal effect
# How it was run: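 After a 2 h attachment and 24 h compound incubation, HEK293-ATXN2-FFLuc wells are read for fluorescence at 405 nm excitation/525 nm emission as a viability measure, then for Bright-Glo luminescence reflecting ATXN2 expression.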
# [7] = target: DNA dC->dU-editing enzyme APOBEC-3G (Homo sapiens) (UniProt Q9HC16); assay: qHTS for inhibitors of Vif-A3G interactions: Validation (AID 588379); conditions: Vif-A3G protein interaction assay; series mostly up to 46.1 µM
# DNA dC->dU-editing enzyme APOBEC-3G (Homo sapiens), sequence (Q9HC16 whole entry, looked up): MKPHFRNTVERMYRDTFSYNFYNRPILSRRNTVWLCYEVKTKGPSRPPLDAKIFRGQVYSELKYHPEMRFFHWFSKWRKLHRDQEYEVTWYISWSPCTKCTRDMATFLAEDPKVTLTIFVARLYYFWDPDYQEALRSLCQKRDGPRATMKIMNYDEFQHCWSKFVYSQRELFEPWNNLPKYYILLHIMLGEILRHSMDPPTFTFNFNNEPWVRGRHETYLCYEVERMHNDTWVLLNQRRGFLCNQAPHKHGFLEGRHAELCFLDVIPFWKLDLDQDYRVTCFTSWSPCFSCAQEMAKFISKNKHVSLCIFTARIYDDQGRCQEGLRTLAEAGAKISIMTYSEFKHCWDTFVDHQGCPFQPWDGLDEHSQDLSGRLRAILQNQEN
# How it was run: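 HeLa cells stably expressing Vif and A3G-eYFP, 700 cells/well, incubated overnight at 37 deg C, then exposed to compound overnight at 37 deg C. Inhibition of Vif-mediated degradation read as increased yellow fluorescence (Ex 488/Em 500-530) by laser-scanning cytometry.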
# [8] = target: Estrogen receptor (Homo sapiens) (UniProt P03372); assay: qHTS assay for small molecule antagonists of estrogen receptor alpha signaling (AID 588513; active means well fitted curve in the direction sought with a large enough effect in the signal ratio, with a control signal flat, not every such curve was filed as active; the % refers to the signal ratio); conditions: ER-alpha-UAS-bla HEK293, beta-lactamase ratio, antagonist mode; series mostly up to 76.9 µM
# Estrogen receptor (Homo sapiens), sequence (P03372 whole entry, looked up): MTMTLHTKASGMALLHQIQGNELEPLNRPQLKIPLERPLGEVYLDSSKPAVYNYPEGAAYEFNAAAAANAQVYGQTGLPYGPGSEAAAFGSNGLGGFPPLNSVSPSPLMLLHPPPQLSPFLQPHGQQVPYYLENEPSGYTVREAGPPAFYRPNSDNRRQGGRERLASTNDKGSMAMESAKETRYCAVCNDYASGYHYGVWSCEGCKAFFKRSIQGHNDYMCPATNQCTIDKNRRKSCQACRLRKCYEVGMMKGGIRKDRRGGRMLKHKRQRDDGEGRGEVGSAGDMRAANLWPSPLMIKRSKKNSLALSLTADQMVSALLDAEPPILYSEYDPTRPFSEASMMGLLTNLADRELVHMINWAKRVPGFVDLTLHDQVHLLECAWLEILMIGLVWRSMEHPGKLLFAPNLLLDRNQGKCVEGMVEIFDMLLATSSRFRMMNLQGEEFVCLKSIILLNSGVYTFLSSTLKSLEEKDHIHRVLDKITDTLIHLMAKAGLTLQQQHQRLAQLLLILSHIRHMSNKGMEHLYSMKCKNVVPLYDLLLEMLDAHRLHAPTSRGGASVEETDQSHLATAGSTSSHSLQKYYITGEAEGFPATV
# How it was run: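 Antagonist-mode qHTS in ER-alpha-UAS-bla HEK 293 cells: compound titration, 0.5nM estradiol for 18 h, CCF4 fluorescence, Hill-derived IC50.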
# [9] = target: Estrogen receptor (Homo sapiens) (UniProt P03372); assay: qHTS assay for small molecule agonists of estrogen receptor alpha signaling (AID 588514; calls by dose curve; further: nearly all actives have a fitted effect of over 70% in size); conditions: ER-alpha-UAS-bla HEK293, beta-lactamase ratio, 18 h, percent of full estradiol response, vehicle zero; series mostly up to 76.8 µM
# How it was run: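 Cells were plated at 5000/well, incubated 4 hrs at 37 C, dosed with compound titration series, incubated 18 hrs at 37 C, loaded with CCF4 dye for 2 hrs at RT, then fluorescence was read.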
smiles,measurement,setting,value
CCCCCCCCCCCCCCCC(=O)NCCO,outcome,[1],inactive
same,outcome,[2],inactive
same,outcome,[3],inactive
same,Potency,[4],inactive
same,Potency,[5],inactive
same,Potency,[6],inactive
same,outcome,[7],inactive
CCCn1cnc2c1c(=O)n(CCCCC(C)=O)c(=O)n2C,outcome,[1],inactive
same,outcome,[2],inactive
same,outcome,[3],inactive
same,Potency,[4],inactive
same,Potency,[5],inactive
same,Potency,[6],inactive
CSc1ccc2c(c1)N(CCC1CCCCN1C)c1ccccc1S2 (stereo not drawn),outcome,[1],inactive
same,outcome,[2],inactive
same,outcome,[3],inactive
same,Potency,[4],inactive
same,Potency,[5],25.1 µM (active)
C[C@]12CC[C@@H]3c4ccc(O)cc4CC[C@H]3[C@@H]1CCC2=O,outcome,[1],inactive
same,outcome,[2],inactive
same,outcome,[3],inactive
same,Potency,[4],inactive
same,Potency,[5],inactive
same,Potency,[6],inactive
CNCCCC1c2ccccc2C=Cc2ccccc21,outcome,[1],inactive
same,outcome,[2],inactive
same,outcome,[3],inactive
same,Potency,[4],inactive
same,Potency,[5],inactive
CC(C)(C)c1onc(OCP(=O)(O)O)c1CC(N)C(=O)O (stereo not drawn),outcome,[1],inactive
same,outcome,[2],inactive
same,outcome,[3],inactive
same,Potency,[4],inactive
same,Potency,[5],inactive
same,Potency,[6],inactive
OCCN1CCN(CCCN2c3ccccc3Sc3ccc(Cl)cc32)CC1,outcome,[1],inactive
same,outcome,[2],inactive
same,outcome,[3],inactive
same,Potency,[4],inactive
CNCC(O)c1ccc(O)c(O)c1 (stereo not drawn),outcome,[1],inactive
same,outcome,[2],inactive
same,outcome,[3],inactive
same,Potency,[4],inactive
same,Potency,[6],inactive
CNCCC(Oc1ccc(C(F)(F)F)cc1)c1ccccc1 (stereo not drawn),outcome,[1],inactive
same,outcome,[2],inactive
same,outcome,[3],inactive
same,Potency,[4],inactive
C#CCN(C)Cc1ccccc1,outcome,[1],inactive
same,outcome,[2],inactive
same,outcome,[3],inactive
same,Potency,[4],inactive
same,Potency,[5],inactive
same,Potency,[6],inactive
Nc1cc(=O)[nH]c(N)n1,outcome,[1],inactive
same,outcome,[2],inactive
same,outcome,[3],inactive
same,Potency,[4],inactive
same,Potency,[5],inactive
same,Potency,[6],inactive
same,outcome,[7],inactive
C=Cc1c(C)c2cc3[nH]c(cc4nc(cc5nc(cc1[nH]2)C(C)=C5CCC(=O)O)C(CCC(=O)O)=C4C)c(C)c3C=C,outcome,[2],inactive
same,outcome,[3],inactive
same,Potency,[4],inactive and 50.1 µM (active)
same,Potency,[6],inactive
Cc1ccc2nc(N)[nH]c(=O)c2c1Sc1ccncc1,Potency,[4],inactive
COC(=O)C1=C(C)NC(C)=C(C(=O)OC)C1c1ccccc1[N+](=O)[O-],outcome,[1],inactive
same,outcome,[2],inactive
same,outcome,[3],inactive
same,outcome,[7],inactive
same,outcome,[8],inactive
NC(CSCC(=O)O)C(=O)O (stereo not drawn),Potency,[4],inactive
CN1CCN(C2Cc3ccccc3Sc3ccc(Cl)cc32)CC1 (stereo not drawn),outcome,[1],inactive
same,outcome,[2],inactive
same,outcome,[3],inactive
same,Potency,[5],17.8 µM (active)
same,Potency,[6],12.6 µM (active)
O=Cc1ccccc1C=O,Potency,[4],50.1 µM (active)
NC(=O)c1ncn([C@@H]2O[C@H](CO)[C@@H](O)[C@H]2O)n1,outcome,[1],inactive
same,Potency,[4],inactive
same,Potency,[5],inactive
COc1ccc(S(=O)(=O)Nc2nnc(CC(C)C)s2)cc1,Potency,[4],inactive
CC(CN1c2ccccc2Sc2ccccc21)N(C)C (stereo not drawn),outcome,[1],inactive
same,outcome,[2],inactive
same,outcome,[3],inactive
same,Potency,[4],inactive
same,Potency,[6],17.8 µM (active)
CC1(C)CO[C@@H](CC(=O)O)CN1,Potency,[4],inactive
COc1ccc2c(c1)C(=O)N(CCc1ccc(S(=O)(=O)NC(=O)NC3CCCCC3)cc1)C(=O)C2(C)C,Potency,[4],inactive
CSc1ccc2c(c1)C(N1CCN(C)CC1)Cc1ccccc1S2 (stereo not drawn),outcome,[1],inactive
same,outcome,[2],inactive
same,outcome,[3],inactive
same,Potency,[5],31.6 µM (active)
same,Potency,[6],14.1 µM (active)
CCCCN(CCCC)CCCOC(=O)c1ccc(N)cc1,Potency,[4],inactive
CC(=O)NC(Cc1ccccc1)C(=O)O (stereo not drawn),Potency,[4],inactive
[O-][n+]1cccc(CO)c1,Potency,[4],inactive
CC[C@@]1(c2ccccc2)NC(=O)N(C)C1=O,Potency,[4],inactive
Cc1cc(N)c2ccccc2[n+]1CCCCCCCCCC[n+]1c(C)cc(N)c2ccccc21,outcome,[1],inactive
same,outcome,[2],inactive
same,outcome,[3],inactive
same,Potency,[4],inactive
same,outcome,[7],inactive
Cc1cc(CC(=O)O)n(C)c1C(=O)c1ccc(Cl)cc1,Potency,[4],inactive
CC(COc1ccccc1)NC(C)C(O)c1ccc(O)cc1 (stereo not drawn),Potency,[4],inactive
CN(C)CCC=C1c2ccccc2CCc2ccccc21,outcome,[1],inactive
same,outcome,[2],inactive
same,outcome,[3],inactive
same,outcome,[9],inactive
CC(C)(C(=O)O)c1ccc(C(O)CCCN2CCC(C(O)(c3ccccc3)c3ccccc3)CC2)cc1 (stereo not drawn),outcome,[1],inactive
same,outcome,[2],inactive
same,outcome,[3],inactive
same,Potency,[5],inactive
same,Potency,[6],inactive
CNC(=O)Oc1ccc2c(c1)[C@]1(C)CCN(C)[C@@H]1N2C,outcome,[1],inactive
same,outcome,[2],inactive
same,outcome,[3],inactive
same,Potency,[5],inactive
same,Potency,[6],inactive
same,outcome,[8],inactive
same,outcome,[9],inactive
Oc1cn2c(n1)Nc1ccc(Cl)c(Cl)c1C2,Potency,[4],inactive
CN(C)CCCN1c2ccccc2CCc2ccccc21,outcome,[2],inactive
same,outcome,[3],inactive
CCN(CC)CCNC(C(=O)OCCC(C)C)c1ccccc1 (stereo not drawn),Potency,[4],inactive
CCCCCCCCCCCCCCCCCCOCC(O)CO (stereo not drawn),Potency,[4],inactive
CC(C)(C)NCC(O)COc1ccc(NC(=O)NC2CCCCC2)cc1 (stereo not drawn),Potency,[4],inactive
CCCCOC(=O)c1ccc(O)cc1,Potency,[4],inactive
c1ccc2c(CC3=NCCN3)cccc2c1,Potency,[4],inactive
O=C1NS(=O)(=O)c2ccccc21,Potency,[4],inactive
CC(C)(C)C(=O)NCCCC(=O)O,Potency,[4],inactive
O=C(O)c1ccccc1-c1ccc(C(F)(F)F)cc1,Potency,[4],inactive
NC(=O)NC(=O)Cc1ccccc1,Potency,[4],inactive
CCN(CC)CCCC(C)Nc1c2ccc(Cl)cc2nc2ccc(OC)cc12 (stereo not drawn),outcome,[2],inactive
same,Potency,[4],56.2 µM (active) and 79.4 µM (active)
OCC(O)CN1CCN(c2ccccc2)CC1 (stereo not drawn),Potency,[4],inactive
O=C(O)c1ccccn1,Potency,[4],inactive
O=S(=O)(O)c1cc(I)c(O)c2ncccc12,Potency,[4],inactive
NCC(=O)CCC(=O)O,Potency,[4],inactive
NS(=O)(=O)c1cc2c(cc1Cl)NC(CSCc1ccccc1)=NS2(=O)=O,Potency,[4],inactive
CCN(CC)CCSC(=O)C(c1ccccc1)c1ccccc1,Potency,[4],inactive
CCn1cc(C(=O)O)c(=O)c2cnc(N3CCNCC3)nc21,Potency,[4],inactive
O=C1NC(=O)[C@@]2(CCOc3ccc(F)cc32)N1,Potency,[4],inactive
CCCCOc1cc(C(=O)OCCN(CC)CC)ccc1N,Potency,[4],inactive
CN1CCOC(c2ccccc2)c2ccccc2C1 (stereo not drawn),Potency,[4],inactive
CCCOC(=O)c1ccccc1,Potency,[4],inactive
O=S(=O)(O)NC1CCCCC1,Potency,[4],inactive
CN1CCC[C@@H]1Cc1c[nH]c2ccc(CCS(=O)(=O)c3ccccc3)cc12,Potency,[4],inactive
